Assay [1] has as its target Voltage-gated inwardly rectifying potassium channel KCNH2 (Homo sapiens) (UniProt Q12809). Put plainly: qHTS Assay for Small Molecule Inhibitors of the Human hERG Channel Activity (AID 588834; active = well fitted curve in the direction sought with a large enough effect; an effect the other way counts as inactive or inconclusive;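 note: U2OS cells transduced with hERG by BacMam; top concentration of the series differs between compounds; % is set by controls: 0 for no effect and ±100 for the full control effect; lower thallium flux fluorescence means stronger hERG block; nearly all actives have a fitted effect of over 50% in size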). In short, it runs like this:
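Cells were infected with hERG-BacMam virus for 4 hrs at room temperature, grown overnight, then seeded at 2000/well. After dye loading and roughly 10 min compound treatment, thallium influx was triggered and fluorescence recorded.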

Assay [2] deals with Peroxisome proliferator-activated receptor gamma (Homo sapiens) (UniProt P37231). Kind of assay: qHTS assay for small molecule antagonists of peroxisome proliferator-activated receptor gamma signaling (AID 588537; active = well fitted inhibition curve with a large enough effect in the signal ratio, with a control signal flat, not every such curve was filed as active; the % refers to the signal ratio;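 note: reporter cells co-stimulated with 50 nM rosiglitazone agonist during compound treatment; % of control where 0% means no effect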). Summed up: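 Compounds are tested as concentration series for inhibition of rosiglitazone-driven (50 nM) reporter expression in GeneBLAzer PPAR-gamma-UAS-bla HEK293 cells. After 16 h at 37 C, CCF4 substrate is added for 2 h at room temperature and blue/green fluorescence is measured.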
Sequence of Peroxisome proliferator-activated receptor gamma (Homo sapiens) (P37231 whole entry, looked up): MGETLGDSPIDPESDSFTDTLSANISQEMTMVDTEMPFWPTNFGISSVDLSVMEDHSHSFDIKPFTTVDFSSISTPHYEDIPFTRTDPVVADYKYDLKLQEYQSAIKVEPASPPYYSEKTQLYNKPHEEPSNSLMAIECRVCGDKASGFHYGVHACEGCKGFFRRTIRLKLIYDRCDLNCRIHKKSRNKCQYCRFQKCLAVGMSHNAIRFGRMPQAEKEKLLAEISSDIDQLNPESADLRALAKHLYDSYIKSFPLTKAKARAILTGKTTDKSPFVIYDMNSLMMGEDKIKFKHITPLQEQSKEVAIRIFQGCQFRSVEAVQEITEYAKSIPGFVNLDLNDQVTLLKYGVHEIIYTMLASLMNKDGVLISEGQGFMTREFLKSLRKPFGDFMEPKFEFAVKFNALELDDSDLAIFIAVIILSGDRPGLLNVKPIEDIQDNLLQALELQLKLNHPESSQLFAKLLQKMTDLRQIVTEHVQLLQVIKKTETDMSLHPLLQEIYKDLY
For orientation: Quantitative high-throughput screening tests each substance at several concentrations.

Assay [3] in a line: qHTS assay for small molecule agonists of retinoid X receptor alpha signaling (AID 588544).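 For activation: 0% = DMSO basal wells and 100% = reference agonist.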 Particulars: HEK293T RXRa-UAS-bla, beta-lactamase reporter, 18 h; 530 nm emission.
Assay [4] has as its target Retinoic acid receptor RXR-alpha (Homo sapiens) (UniProt P19793). Described as above.
The nature of assay [5]: qHTS assay for small molecule antagonists of retinoid X receptor alpha signaling (AID 588546).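 Note: cells stimulated with 9-cis-retinoic acid as agonist; % is set by controls: 0 for no effect and ±100 for the full control effect.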 The note with it: HEK293T RXRa-UAS-bla, beta-lactamase ratio, antagonist mode; measured here: W530 green channel, cytotoxicity proxy. In short, it runs like this: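 Beta-lactamase reporter inhibition, read as CCF4 fluorescence ratio (ex 405, em 460/530 nm) after 2 h at RT. HEK293T UAS-bla cells, 2500/well, were stimulated with 9-cis-RA at 500 or 100 nM final alongside test compound for 18 h at 37 C.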

The target in assay [6] is Luciferin 4-monooxygenase (Photinus pyralis) (UniProt P08659). Put plainly: Biochemical firefly luciferase enzyme assay for NPC (AID 624030; active = well fitted curve in the direction sought with a large enough effect; an effect the other way counts as inactive or inconclusive;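 note: purified P. pyralis luciferase at 10 nM with luciferin and ATP substrate; series mostly up to about 59 µM; 0% = DMSO and -100% = full luciferase inhibition by PTC124 control; nearly all actives have a fitted effect of over 70% in size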). In short, it runs like this: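 Counter-screen for direct inhibition of the luciferase enzyme by approved-drug library compounds, run at 10 nM enzyme in 50 mM Tris acetate (final). Luminescence was read within 5 min of enzyme-buffer addition and normalized to PTC124 versus DMSO (0%).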
Sequence of Luciferin 4-monooxygenase (Photinus pyralis) (P08659 whole entry, looked up): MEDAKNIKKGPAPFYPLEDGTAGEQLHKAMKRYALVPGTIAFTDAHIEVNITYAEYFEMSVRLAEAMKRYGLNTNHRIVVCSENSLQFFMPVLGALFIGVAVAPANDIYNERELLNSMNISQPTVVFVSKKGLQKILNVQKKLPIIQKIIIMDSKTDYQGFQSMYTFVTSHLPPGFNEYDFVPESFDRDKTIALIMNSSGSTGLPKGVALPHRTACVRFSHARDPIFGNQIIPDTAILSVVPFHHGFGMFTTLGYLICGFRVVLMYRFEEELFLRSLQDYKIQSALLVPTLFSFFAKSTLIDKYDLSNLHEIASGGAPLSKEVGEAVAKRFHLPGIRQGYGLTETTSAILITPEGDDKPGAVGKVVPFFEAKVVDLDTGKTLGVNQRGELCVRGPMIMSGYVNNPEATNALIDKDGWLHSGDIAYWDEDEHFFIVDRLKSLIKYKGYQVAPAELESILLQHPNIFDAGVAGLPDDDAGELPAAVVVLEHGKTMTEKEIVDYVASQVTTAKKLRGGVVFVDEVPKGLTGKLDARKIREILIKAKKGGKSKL

Assay [7] can be described thus: S16 Schwann cell viability assay (CellTiter-Glo assay) (AID 624031; active = well fitted curve in the direction sought with a large enough effect; an effect the other way counts as inactive or inconclusive;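 note: native untransfected S16 rat Schwann cells; cellular ATP luminescence as a viability measure; series mostly up to about 58 µM; plate controls were DMSO-treated cells for no effect and cell-free wells for full effect; nearly all actives have a fitted effect of over 70% in size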). Summed up:
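Cells were seeded at 500-750 per well in phenol red-free DMEM with 10% FBS and left overnight. Compounds or DMSO were pinned in, incubation ran 24 h at 37 °C/5% CO2, then CellTiter-Glo reagent was added and luminescence measured.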
(Cellular ATP, detected with luciferase, serves as a proxy for viable cell number.)

Assay [8] can be described thus: S16 Schwann cell PMP22 intronic element firefly luciferase assay (AID 624032; active = well fitted curve in the direction sought with a large enough effect; an effect the other way counts as inactive or inconclusive;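 note: series mostly up to about 58 µM; plate controls were DMSO for no effect and PTC124 positive control mean for full effect; nearly all actives have a fitted effect of over 30% in size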). Summed up: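 Rat S16 Schwann cells stably carrying a PMP22 intronic element-driven Fluc reporter were seeded overnight, then exposed to compounds for 24 h at 37 °C. Luminescence was normalized to PTC124 (positive control) and DMSO (0% activity).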
Assay [9] addresses Estrogen receptor (Homo sapiens) (UniProt P03372). Kind of assay: qHTS assay for small molecule agonists of estrogen receptor alpha signaling (AID 588514).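 Note: 0% = vehicle only and 100% = reference agonist; nearly all actives have a fitted effect of over 70% in size.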 Summed up: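 Efficacy is expressed against 20 nM 17-beta-estradiol (100%) and DMSO basal (0%); EC50 from Hill equation. Assay: beta-lactamase reporter in ER-alpha-UAS-bla HEK 293 cells, 18 h compound incubation, CCF4 detection.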

Assay [10] concerns the target Androgen receptor (Homo sapiens) (UniProt P10275). Kind of assay: qHTS assay for small molecule agonists of androgen receptor signaling (AID 588515; active = well fitted curve in the direction sought with a large enough effect in the signal ratio, with a control signal flat; the % refers to the signal ratio; note: % is set by controls: 0 for no effect and ±100 for the full control effect). Particulars: AR-UAS-bla HEK293, beta-lactamase ratio, agonist 16 h; stronger effect = higher value. Summed up:
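Stimulation of an AR-responsive β-lactamase reporter in GripTite HEK293 cells was measured after 16 h compound exposure at 37 °C, via CCF4 fluorescence after 2 h RT. EC50 from Hill fits, normalized to R1881 at 30 nM.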

For assay [11] the target is unchanged. Kind of assay: qHTS assay for small molecule antagonists of androgen receptor signaling (AID 588516; active = well fitted curve in the direction sought with a large enough effect in the signal ratio, with a control signal flat, not every such curve was filed as active; the % refers to the signal ratio; note: % is set by controls: 0 for no effect and ±100 for the full control effect). Summed up:
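Antagonist-mode qHTS: inhibition of R1881 (10 nM)-driven beta-lactamase expression in GripTite HEK 293 cells is measured after 16 h; values are Hill-derived IC50s normalized between R1881 and DMSO wells.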

The target in assay [12] is Glucocorticoid receptor (Homo sapiens) (UniProt P04150). Put plainly: qHTS assay for small molecule antagonists of glucocorticoid receptor signaling (AID 588533; active = well fitted inhibition curve with a large enough effect in the signal ratio, with a control signal flat, not every such curve was filed as active; the % refers to the signal ratio;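 note: cells stimulated with 2 nM dexamethasone as agonist; % is set by controls: 0 for no effect and ±100 for the full control effect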). Summed up: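 Antagonist-mode qHTS: compound titrations added to GRE-bla HeLa cells, then dexamethasone 2 nM final; 18 h, 37 C. CCF4 FRET fluorescence normalized to dexamethasone and DMSO; IC50 from Hill fit.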
Sequence of Glucocorticoid receptor (Homo sapiens) (P04150 whole entry, looked up): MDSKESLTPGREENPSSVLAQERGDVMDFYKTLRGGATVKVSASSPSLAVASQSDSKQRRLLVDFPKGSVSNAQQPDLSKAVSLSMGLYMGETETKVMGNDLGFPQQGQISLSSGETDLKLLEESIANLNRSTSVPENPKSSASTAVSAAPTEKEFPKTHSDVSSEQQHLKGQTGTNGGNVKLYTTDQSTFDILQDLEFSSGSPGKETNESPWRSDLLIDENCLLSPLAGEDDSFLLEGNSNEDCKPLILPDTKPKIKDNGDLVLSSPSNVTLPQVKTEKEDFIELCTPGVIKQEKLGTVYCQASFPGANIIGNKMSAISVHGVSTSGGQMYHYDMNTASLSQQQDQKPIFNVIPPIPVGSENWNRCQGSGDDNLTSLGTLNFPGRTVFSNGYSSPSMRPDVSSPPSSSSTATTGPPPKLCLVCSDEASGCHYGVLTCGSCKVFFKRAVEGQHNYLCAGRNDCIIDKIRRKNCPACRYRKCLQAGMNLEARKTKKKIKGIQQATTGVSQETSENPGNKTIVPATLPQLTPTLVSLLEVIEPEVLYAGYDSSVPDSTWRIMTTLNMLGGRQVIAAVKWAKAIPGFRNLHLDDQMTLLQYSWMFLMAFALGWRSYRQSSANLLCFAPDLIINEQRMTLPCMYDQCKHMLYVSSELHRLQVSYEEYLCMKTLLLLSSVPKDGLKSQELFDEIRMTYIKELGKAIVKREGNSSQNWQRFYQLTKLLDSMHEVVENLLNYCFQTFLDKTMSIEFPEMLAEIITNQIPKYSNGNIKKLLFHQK

Assay [13] concerns the target Peroxisome proliferator-activated receptor delta (Homo sapiens) (UniProt Q03181). Kind of assay: qHTS assay for small molecule antagonists of peroxisome proliferator-activated receptor delta signaling (AID 588535; active = well fitted inhibition curve with a large enough effect in the signal ratio, with a control signal flat, not every such curve was filed as active; the % refers to the signal ratio;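 for max response: cells co-treated with a PPAR-delta agonist as stimulator during compound exposure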). In short, it runs like this: (§1)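 Inhibition of PPAR-delta response element-driven beta-lactamase expression is measured in HEK293T cells exposed to a compound titration series for 18 hrs at 37 C. Half-maximal inhibition comes from Hill equation fitting.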

The target of assay [14] is Vitamin D3 receptor (Homo sapiens) (UniProt P11473). Kind of assay: qHTS assay for small molecule antagonists of vitamin D receptor signaling (AID 588541). In short, it runs like this:
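VDR-UAS-bla HEK293T cells (2000/well, 2% charcoal-stripped FBS) were treated with titrated compounds plus 1-alpha,25-dihydroxyvitamin D3 (50 nM or 3 nM final) for 16 h at 37 C. CCF4 beta-lactamase fluorescence was read; Hill fits gave IC50.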

For assay [15], the target named is Thyroid hormone receptor beta (Homo sapiens) (UniProt P10828). Put plainly: qHTS assay for small molecule antagonists of thyroid hormone receptor beta signaling (AID 588547; active = well fitted inhibition curve with a large enough effect in the signal ratio, with a control signal flat, not every such curve was filed as active; the % refers to the signal ratio). Particulars: TR-UAS-bla HEK293, beta-lactamase ratio, antagonist mode, 18 h. Summed up: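 TR-UAS-bla GripTite HEK293 cells in 2% charcoal/dextran FBS medium were preincubated 4 h at 37 C, given compound (0.59 nM to 92 uM) plus 0.4 nM T3 (final) for 18 h, then CCF4 for 2 h at RT; Hill fit gave IC50.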
Sequence of Thyroid hormone receptor beta (Homo sapiens) (P10828 whole entry, looked up): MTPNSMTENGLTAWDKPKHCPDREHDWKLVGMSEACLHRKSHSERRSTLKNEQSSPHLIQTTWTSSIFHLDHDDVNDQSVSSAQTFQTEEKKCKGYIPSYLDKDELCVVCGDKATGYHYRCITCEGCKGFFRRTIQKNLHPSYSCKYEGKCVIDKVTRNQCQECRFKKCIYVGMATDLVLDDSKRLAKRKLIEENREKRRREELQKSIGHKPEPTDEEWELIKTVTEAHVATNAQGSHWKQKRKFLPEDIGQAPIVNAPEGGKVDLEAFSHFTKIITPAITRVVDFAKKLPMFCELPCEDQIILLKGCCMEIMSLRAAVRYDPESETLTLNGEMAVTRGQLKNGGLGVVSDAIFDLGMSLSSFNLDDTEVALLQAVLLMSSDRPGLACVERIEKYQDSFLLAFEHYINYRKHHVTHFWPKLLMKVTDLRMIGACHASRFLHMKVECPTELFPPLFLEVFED

Assay [16] has as its target Bile acid receptor (Homo sapiens) (UniProt Q96RI1). Kind of assay: qHTS assay for small molecule antagonists of farnesoid X receptor signaling (AID 588526). Note: % is set by controls: 0 for no effect and ±100 for the full control effect. In short, it runs like this: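 Concentration-response titrations were fitted to the Hill equation for half-maximal inhibition and maximal response, with data normalised to 50 uM chenodeoxycholic acid and DMSO control wells. Cells: FXR-UAS-bla HEK293T, dialyzed FBS.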

A short description of assay [17]: qHTS assay for small molecule antagonists of peroxisome proliferator-activated receptor delta signaling (AID 588535).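 For max response: cells co-treated with a PPAR-delta agonist as stimulator during compound exposure.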 The note with it: HEK293T PPARd-UAS-bla, beta-lactamase FRET ratio, 18 h; 460 nm channel. In short, it runs like this: as §1
Assay [18] deals with Vitamin D3 receptor (Homo sapiens) (UniProt P11473). Kind of assay: qHTS assay for small molecule agonists of vitamin D receptor signaling (AID 588543).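 Note: 0% = DMSO basal and 100% = reference agonist control.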 Summed up:
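qHTS in agonist mode: compound titrations stimulate a VDR-driven β-lactamase reporter in HEK293T cells over 16 h at 37 °C. Response normalized to 50 nM 1α,25-dihydroxyvitamin D3 = 100%, DMSO = 0%; Hill fitting gives EC50 and maximal response.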

The target in assay [19] is Thyroid hormone receptor beta (Homo sapiens) (UniProt P10828). Put plainly: qHTS assay for small molecule agonists of thyroid hormone receptor beta signaling (AID 588545).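 Note: 0% = DMSO only and 100% = 10 nM T3.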 In short, it runs like this: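 Compounds were tested as agonists in TR-UAS-bla-GripTite HEK 293 cells. After 18 hrs at 37 C, CCF4 substrate was added and fluorescence read after 2 hrs at room temperature.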

In assay [20] the target is Glucocorticoid receptor (Homo sapiens) (UniProt P04150). Kind of assay: qHTS assay for small molecule agonists of glucocorticoid receptor signaling (AID 588532; active = well fitted curve in the direction sought with a large enough effect in the signal ratio, with a control signal flat; the % refers to the signal ratio;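 note: 100% = dexamethasone at 0.1 µM and 0% = DMSO only wells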). Particulars: HeLa MMTV-bla, beta-lactamase ratio, agonist, 18 h; stronger effect = higher value; percent of dexamethasone control, DMSO zero. In short, it runs like this:
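Stimulation of a glucocorticoid response element-driven beta-lactamase gene was measured in HeLa cells. Responses were scaled between DMSO basal and 0.1 uM dexamethasone, then fitted for half-maximal stimulation.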

Where “and” joins values, the source holds several entries; their conditions need not be identical. Identical values can stand only once. Results filed as inconclusive are left out. Calls of active or inactive are those of the source. Unless noted, calls come from the whole dose curve.

Sequence of Retinoic acid receptor RXR-alpha (Homo sapiens) (P19793 whole entry, looked up): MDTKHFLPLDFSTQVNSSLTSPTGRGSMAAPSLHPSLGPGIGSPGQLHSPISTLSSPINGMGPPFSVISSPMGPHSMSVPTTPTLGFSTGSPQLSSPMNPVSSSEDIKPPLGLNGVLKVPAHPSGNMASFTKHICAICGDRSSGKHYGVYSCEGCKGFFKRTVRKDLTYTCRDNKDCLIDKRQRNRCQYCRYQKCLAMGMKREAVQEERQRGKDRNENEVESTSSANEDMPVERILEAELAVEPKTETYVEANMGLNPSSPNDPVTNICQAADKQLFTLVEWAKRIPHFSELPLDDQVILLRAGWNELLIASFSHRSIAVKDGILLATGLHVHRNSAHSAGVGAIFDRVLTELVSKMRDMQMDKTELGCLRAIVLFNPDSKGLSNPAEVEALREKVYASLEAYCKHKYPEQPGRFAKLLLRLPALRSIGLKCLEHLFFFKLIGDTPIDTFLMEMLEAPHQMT
Sequence of Vitamin D3 receptor (Homo sapiens) (P11473 whole entry, looked up): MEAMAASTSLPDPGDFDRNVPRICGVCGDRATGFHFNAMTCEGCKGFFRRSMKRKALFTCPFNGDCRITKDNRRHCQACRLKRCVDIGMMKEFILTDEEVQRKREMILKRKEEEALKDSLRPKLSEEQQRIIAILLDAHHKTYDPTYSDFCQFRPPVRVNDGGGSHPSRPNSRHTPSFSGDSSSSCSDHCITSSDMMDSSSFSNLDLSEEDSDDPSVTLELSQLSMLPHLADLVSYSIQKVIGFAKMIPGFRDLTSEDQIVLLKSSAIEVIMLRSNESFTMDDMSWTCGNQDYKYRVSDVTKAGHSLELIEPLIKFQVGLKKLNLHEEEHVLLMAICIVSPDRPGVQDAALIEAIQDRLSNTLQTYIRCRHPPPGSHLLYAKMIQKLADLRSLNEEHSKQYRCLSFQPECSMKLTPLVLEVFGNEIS
Sequence of Peroxisome proliferator-activated receptor delta (Homo sapiens) (Q03181 whole entry, looked up): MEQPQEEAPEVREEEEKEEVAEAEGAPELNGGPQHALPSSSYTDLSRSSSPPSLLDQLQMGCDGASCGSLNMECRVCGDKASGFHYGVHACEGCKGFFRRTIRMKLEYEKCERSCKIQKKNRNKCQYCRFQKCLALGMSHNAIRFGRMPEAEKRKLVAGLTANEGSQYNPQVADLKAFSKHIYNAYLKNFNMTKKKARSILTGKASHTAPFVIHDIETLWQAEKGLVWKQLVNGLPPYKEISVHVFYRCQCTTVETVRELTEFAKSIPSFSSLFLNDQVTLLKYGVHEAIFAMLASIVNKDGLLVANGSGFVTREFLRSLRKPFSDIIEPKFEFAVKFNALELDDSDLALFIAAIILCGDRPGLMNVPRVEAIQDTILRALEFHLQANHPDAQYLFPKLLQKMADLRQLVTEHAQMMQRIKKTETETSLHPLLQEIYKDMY
Sequence of Androgen receptor (Homo sapiens) (P10275 whole entry, looked up): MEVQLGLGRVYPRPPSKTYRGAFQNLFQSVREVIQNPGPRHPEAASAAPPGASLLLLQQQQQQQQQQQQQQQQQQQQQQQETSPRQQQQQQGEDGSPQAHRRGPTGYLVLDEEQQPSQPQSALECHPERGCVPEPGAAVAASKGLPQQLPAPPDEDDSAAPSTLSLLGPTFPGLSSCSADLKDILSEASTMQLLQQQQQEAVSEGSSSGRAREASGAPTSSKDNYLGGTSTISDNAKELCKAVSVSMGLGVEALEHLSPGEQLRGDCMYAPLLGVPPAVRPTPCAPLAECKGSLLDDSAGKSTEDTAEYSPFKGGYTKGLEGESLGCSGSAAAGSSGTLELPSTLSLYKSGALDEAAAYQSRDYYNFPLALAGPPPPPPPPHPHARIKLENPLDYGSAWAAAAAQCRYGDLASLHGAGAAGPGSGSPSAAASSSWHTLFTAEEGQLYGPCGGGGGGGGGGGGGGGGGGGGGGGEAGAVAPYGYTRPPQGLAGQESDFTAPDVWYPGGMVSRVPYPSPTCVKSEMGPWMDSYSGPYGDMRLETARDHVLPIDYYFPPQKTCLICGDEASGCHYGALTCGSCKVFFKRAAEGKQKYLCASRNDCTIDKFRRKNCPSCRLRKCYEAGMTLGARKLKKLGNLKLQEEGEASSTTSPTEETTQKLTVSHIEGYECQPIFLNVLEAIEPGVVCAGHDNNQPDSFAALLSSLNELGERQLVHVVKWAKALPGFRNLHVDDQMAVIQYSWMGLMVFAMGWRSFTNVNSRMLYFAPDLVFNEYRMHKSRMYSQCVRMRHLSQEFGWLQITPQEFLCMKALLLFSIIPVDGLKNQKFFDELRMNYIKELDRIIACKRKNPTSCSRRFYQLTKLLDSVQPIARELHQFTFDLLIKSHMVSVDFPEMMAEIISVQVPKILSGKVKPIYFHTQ

As for `CO[C@H]1C=CO[C@@]2(C)Oc3c(C)c(O)c4c(O)c(c5c(c4c3C2=O)=NC2(CCN(CC(C)C)CC2)N=5)NC(=O)/C(C)=C\C=C/[C@H](C)[C@H](O)[C@@H](C)[C@@H](O)[C@@H](C)[C@H](OC(C)=O)[C@@H]1C`, in assay [1], the Potency result was “inactive”.

As to `O=C(O)CN(CCN(CC(=O)O)CC(=O)O)CC(=O)O`, the compound was called inactive in assay [2] and in [4]. In addition, the max response in [3] is -4.26% and -8.64%; in assay [5], -5.66% and -2.36%. The Potency entry in [6], in [7] and in [8] was “inactive” throughout.

Consider `CC1(C)C(C=C(Cl)Cl)C1C(=O)OCc1cccc(Oc2ccccc2)c1` (configuration not stated), for which the Potency result in [9], in [1], in [7] and in assay [8] was “inactive” in each case. The activation in [10] was 4.68% (inactive) [middle of 4 runs]. Also, the result in assay [11], in [12], in assay [13] and in [14] was inactive. Moreover, in assay [5], the max response was -5.2% [middle of 4 runs]. For the same compound, in assay [15], the activity change % (negative = inhibition) was 3.43% (inactive) [middle of 4 runs].

Regarding `CC1=CCC(C(C)(C)O)CC1` (configuration not stated), the Potency result in assay [9], in [16], in assay [1], in [6], in assay [7] and in [8] was “inactive” in each case. For the same compound, the activation in [10] is 3.37% (inactive). Moreover, the compound was called inactive in [11], in [13], in [2], in assay [14], in [18] and in assay [4]. Also, in [19], the compound was called inactive. For the same compound, the values for the max response in assay [17], in assay [3] and in assay [5] were -21.9%, -10.8% and 1.88%, respectively. Besides, the activity change % (negative = inhibition) in [15] is -18.4% (inactive).

With `CCOc1ccc2c(c1)C(C)=CC(C)(C)N2`, the Potency result in [9], in [1], in assay [6], in assay [7] and in assay [8] was “inactive” in each case. In addition, in [10], the activation was 15.4% (inactive). Moreover, the outcome in [11] and in assay [19] was inactive. The activity change % (negative = inhibition) in assay [15] is 8.54% (inactive).

Regarding `OCCO[C@@H]1[C@@H](O)[C@H](O)[C@@H](CO)O[C@@H]1O`, the Potency entry in assay [1] was “inactive”.

For `O=C(O)CCC(=O)C(=O)O`, the Potency result in assay [9], in assay [1], in assay [6], in assay [7] and in [8] was “inactive” each time. For the same compound, the activation in assay [20] is -1.14% (inactive). Besides, the compound was classed as inactive in assay [12], in assay [2], in [14], in assay [18], in [4] and in assay [19]. In addition, the results for the max response in assay [3] and in assay [5] were -2.92% and -14.3%, respectively. In [15], the activity change % (negative = inhibition) is 1.53% (inactive).

For the origin of these results see PubChem BioAssay (NCATS).
